According to PubChem BioAssay (NCI):
About 83,000 compounds went through this panel and 20% of them were active in at least one assay; those are over-represented in the sample as a whole.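 The test compound was applied at a single concentration to cells in 96-well plates for 48 hours, and percent growth was recorded.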 Values without a mark were called inactive. The source made the active and inactive calls. Rule for the calls: active = growth percent below 10; inactive = the rest.

Tests used:
Experiment in all cases: NCI-60 one-dose screen, 48 h (100 = growth as untreated, 0 = no growth, -100 = all killed)
Settings in all cases: 10 µM unless noted
[1] = test system: DU-145 prostate
[2] = test system: K-562 leukemia
[3] = test system: MALME-3M melanoma
[4] = test system: MDA-MB-231 breast
[5] = test system: RXF 393 renal
[6] = test system: SF-268 CNS
[7] = test system: SF-295 CNS
[8] = test system: SF-539 CNS
[9] = test system: UACC-257 melanoma
[10] = test system: M14 melanoma

Question: Which results are given for `CCc1cccc(NC(=O)CNc2cc(S(=O)(=O)N(C)C)cc(C)c2C)c1`?
Answer: growth [1]: 80.3%; growth [2]: 85%; growth [3]: 106%; growth [4]: 78%; growth [5]: 37.7%; growth [6]: 75%; growth [7]: 91.6%; growth [8]: 90.7%; growth [9]: 101%; growth [10]: 100%

Question: `Fc1ccc(-c2cc3nc(C(Cl)Cl)nc(-c4ccc(F)cc4)n3n2)cc1` was tested. Which growth [1] did it give?
Answer: -18.4% (active)

Question: What about the growth [2] of the same compound?
Answer: 14.3%

Question: And the growth [3]?
Answer: 9.81% (active)

Question: What about the growth [4] of the same compound?
Answer: 5.31% (active)

Question: What about the growth [5] of the same compound?
Answer: -58.1% (active)

Question: And the growth [6]?
Answer: 23.2%

Question: And the growth [7]?
Answer: 8.01% (active)

Question: And the growth [8]?
Answer: 21.3%

Question: What about the growth [9] of the same compound?
Answer: 20.5%

Question: What about the growth [10] of the same compound?
Answer: -4.2% (active)

Question: With `Nn1c(N/N=C/c2nc3ccccc3s2)n[nH]c1=S` as the compound, how does the growth [1] read?
Answer: 97.5%

Question: What about the growth [2] of the same compound?
Answer: 108%

Question: And the growth [3]?
Answer: 109%

Question: And the growth [4]?
Answer: 88.2%

Question: And the growth [5]?
Answer: 83.9%

Question: What about the growth [6] of the same compound?
Answer: 93.2%

Question: What about the growth [7] of the same compound?
Answer: 105%

Question: What about the growth [8] of the same compound?
Answer: 103%

Question: What about the growth [9] of the same compound?
Answer: 109%

Question: And the growth [10]?
Answer: 111%

Question: Which results are given for `CC(C)(C)n1cc(-c2ccnc(NCCCNS(=O)(=O)c3cccc(F)c3)n2)c(-c2ccc(Cl)c(O)c2)n1`?
Answer: growth [1]: 94.4%; growth [2]: 59%; growth [3]: 94%; growth [4]: 103%; growth [5]: 105%; growth [6]: 95.9%; growth [7]: 108%; growth [8]: 104%; growth [9]: 114%; growth [10]: 94.9%

Question: With `COc1cc(OC)c(S(N)(=O)=O)cc1C(=O)/C=C/c1ccc(C)cc1` as the compound, how does the growth [1] read?
Answer: 1.29% (active)

Question: And the growth [2]?
Answer: 7.24% (active)

Question: And the growth [3]?
Answer: 72.9%

Question: What about the growth [4] of the same compound?
Answer: 14.2%

Question: What about the growth [5] of the same compound?
Answer: -28.2% (active)

Question: What about the growth [6] of the same compound?
Answer: 31.6%

Question: And the growth [7]?
Answer: 23.6%

Question: And the growth [8]?
Answer: 1.82% (active)

Question: What about the growth [9] of the same compound?
Answer: 81%

Question: What about the growth [10] of the same compound?
Answer: 41.5%

Question: `C=C(C)[C@@H]1CC[C@]2(C(=O)NCCCCCN(CCC#N)CCC#N)CC[C@]3(C)[C@H](CC[C@@H]4[C@@]5(C)CCC(=O)C(C)(C)[C@@H]5CC[C@]43C)[C@@H]12` was tested. Which growth [1] did it give?
Answer: 96.2%

Question: What about the growth [2] of the same compound?
Answer: 96.9%

Question: What about the growth [3] of the same compound?
Answer: 119%

Question: What about the growth [4] of the same compound?
Answer: 107%

Question: And the growth [5]?
Answer: 58.2%

Question: And the growth [6]?
Answer: 81.5%

Question: What about the growth [7] of the same compound?
Answer: 99.6%

Question: What about the growth [8] of the same compound?
Answer: 101%

Question: And the growth [9]?
Answer: 103%

Question: And the growth [10]?
Answer: 97.6%

Question: Which results are given for `CCO/C=N/C1=C(C#N)C(c2ccc(OC)cc2)c2sc3c(C)cccc3c2O1` (stereo not given)?
Answer: growth [1]: 22%; growth [2]: 12.6%; growth [3]: 60.6%; growth [4]: 27.5%; growth [5]: -23.9% (active); growth [6]: 54.1%; growth [7]: 1.06% (active); growth [8]: -11.6% (active); growth [9]: 88.7%; growth [10]: 5.22% (active)

Question: What does the source list for `COc1cc(-c2ccc3ncnc(NCc4ccccc4)c3c2)cnc1OC`?
Answer: growth [1]: 24.3%; growth [2]: 85.2%; growth [3]: 94.9%; growth [4]: 41.5%; growth [5]: -18.3% (active); growth [6]: 46.5%; growth [7]: 55.1%; growth [8]: 48.7%; growth [9]: 75.7%; growth [10]: 86.2%

Question: Which results are given for `CCCCCCCn1cc2c(NCCc3ccccc3)ncnc2n1`?
Answer: growth [1]: 102%; growth [2]: 88.6%; growth [3]: 94.4%; growth [4]: 94%; growth [5]: 104%; growth [6]: 99.3%; growth [7]: 90%; growth [8]: 95.9%; growth [9]: 102%; growth [10]: 100%

Question: Which growth [1] does the source give for `CCNC(=O)Oc1ccc(/C(=C(/C)c2ccccc2)c2ccc(OCCN3CCCCCC3)cc2)cc1` here?
Answer: 38.7%

Question: And the growth [2]?
Answer: 2.41% (active)

Question: And the growth [3]?
Answer: -70.8% (active)

Question: What about the growth [4] of the same compound?
Answer: 6.37% (active)

Question: And the growth [5]?
Answer: -7.37% (active)

Question: What about the growth [6] of the same compound?
Answer: 31.8%

Question: What about the growth [7] of the same compound?
Answer: -1.08% (active)

Question: What about the growth [8] of the same compound?
Answer: -74.5% (active)

Question: And the growth [9]?
Answer: -48.9% (active)

Question: What about the growth [10] of the same compound?
Answer: -80.3% (active)

Question: Which results are given for `COc1ccc(CCN2C(=O)CSC2=S)cc1`?
Answer: growth [1]: 41%; growth [2]: 51.4%; growth [3]: 98%; growth [4]: 79.6%; growth [5]: 89.7%; growth [6]: 100%; growth [7]: 97.6%; growth [8]: 84.7%; growth [9]: 98.9%; growth [10]: 101%

Question: With `COc1ccc(-c2nc(C(Cl)Cl)nc3cc(-c4ccccc4)nn23)cc1` as the compound, how does the growth [1] read?
Answer: -26.7% (active)

Question: And the growth [2]?
Answer: 7.86% (active)

Question: And the growth [3]?
Answer: -44.9% (active)

Question: And the growth [4]?
Answer: 6.65% (active)

Question: And the growth [5]?
Answer: -82.1% (active)

Question: And the growth [6]?
Answer: 14.2%

Question: And the growth [7]?
Answer: 9.62% (active)

Question: What about the growth [8] of the same compound?
Answer: 35.5%

Question: And the growth [9]?
Answer: 4.58% (active)

Question: And the growth [10]?
Answer: -69% (active)

Question: With `COc1ccc(CCOc2cc3c(cc2OC)CCN(C(=O)NCc2cocn2)C3c2ccc(C)cc2C)cc1` (stereo not given) as the compound, how does the growth [1] read?
Answer: 14.1%

Question: What about the growth [2] of the same compound?
Answer: 10%

Question: And the growth [3]?
Answer: 52.2%

Question: And the growth [4]?
Answer: 20.5%

Question: And the growth [5]?
Answer: 1.12% (active)

Question: What about the growth [6] of the same compound?
Answer: 21.2%

Question: And the growth [7]?
Answer: 12.8%

Question: And the growth [8]?
Answer: 1.43% (active)

Question: And the growth [9]?
Answer: 38%

Question: And the growth [10]?
Answer: 11.7%

Question: How did the growth [1] turn out when `COc1ccc(/C(N)=N/C(N)=N/c2nc3ccccc3s2)cc1` was run?
Answer: 81%

Question: And the growth [2]?
Answer: 32.9%

Question: What about the growth [3] of the same compound?
Answer: 94.4%

Question: What about the growth [4] of the same compound?
Answer: 76%

Question: And the growth [5]?
Answer: 65.7%

Question: And the growth [6]?
Answer: 78.9%

Question: And the growth [7]?
Answer: 52%

Question: And the growth [8]?
Answer: 90.5%

Question: And the growth [9]?
Answer: 98.5%

Question: What about the growth [10] of the same compound?
Answer: 81.4%
